Screening data as filed in PubChem.
aDG glyco act: alpha-DG glycosylation activation; Pro5-aDG cells, alpha-DG glycosylation AlphaScreen (IIH6); 0% Pro5, 100% B10-LARGE cell signal; activation, % at 10 µM; 360,000 compounds, 0.22% hits; AID 624168;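 active means activation of at least 8% versus controls, or a plate z-score of at least 8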;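 further: Pro5 are CHO cells carrying HIG-tagged alpha-DG that lacks glycosylation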
NadD block: blocks S. aureus nicotinate mononucleotide adenylyltransferase; inhibition, % at 20 µM; 360,000 compounds, 0.78% hits; purified NadD enzyme, colorimetric absorbance read-out; in the data active means inhibition above about 26%
H9c2 TAG inh: triacylglycerol accumulation inhibition; AID 651582; inhibition, % at 12.5 µM; 230,000 compounds, 0.66% hits; H9c2 cells, Nile Red lipid (TAG) fluorescence; cells loaded with 200 µM oleic acid;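 active means pattern-corrected inhibition of lipid staining of at least 50% with the nuclear-stain viability signal not falling by more than 50%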;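 further: 0% = DMSO wells and 100% = triacsin C control wells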
MPTP inh: inhibitors of mitochondrial permeability transition pore | isolated mouse mitochondria, Ca2+ swelling absorbance, 30 min | inhibition, % at 10 µM | 360,000 compounds, 1.4% hits;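 active means inhibition of 50% or more, scaled per plate between neutral and stimulator controls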;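 further: 0% = DMSO wells given calcium and 100% = 1 mM EGTA wells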
NadD conf: confirmation of Staphylococcus aureus NadD inhibitors; shares compounds with NadD block; purified S. aureus NadD, colorimetric enzyme assay; 2,000 compounds, 13% hits; inhibition, % at 20 µM; in the data active means inhibition mostly above about 42%, no sharp cut-off; inactive means mostly below about 42%
Rh123 counter: membrane potential counter-screen of mitochondrial pore inhibitors | shares compounds with MPTP inh | isolated mitochondria, Rhodamine 123 fluorescence | inhibition, % at 10 µM | 5,000 compounds, 78% hits; in the data active means inhibition above about 22%;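 further: 0% = DMSO vehicle and 100% = positive control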
MPTP swell DR: dose response confirmation of mitochondrial permeability transition pore inhibitors | 780 compounds, 58% hits | AID 651561 | isolated mitochondria swelling, absorbance | IC50, µM | shares compounds with MPTP inh; in the data active means IC50 below about 20 µM
MPTP cs DR: counter-screen for mitochondrial permeability transition pore inhibitors, dose response; IC50, µM; 780 compounds, 49% hits; AID 651564; isolated mitochondria counterscreen, fluorescence read-out; shares compounds with MPTP inh; in the data active means IC50 below about 80 µM
Starred values were filed as active, the others as inactive; · = not tested or not shown. Compounds with a hit are over-represented: about 2.7% of the library has one in this group of screens.

SMILES | aDG glyco act | NadD block | H9c2 TAG inh | MPTP inh | NadD conf | Rh123 counter | others
CCN1CCN(C(=O)c2ccc3c(c2)N(Cc2ccc(C)cc2)CCS3)CC1 | 0.9 | 1.4 | · | 1.8 | · | ·
O=c1[nH]c(NNC(=S)NCc2ccccc2)nc2c1C1(CCCCC1)Cc1ccccc1-2 | -0.1 | 37.0* | · | 43.3 | 53.2* | ·
O=[N+]([O-])c1nccn1CCCCCCCCCCCN1CCOCC1 | 0.0 | -3.0 | · | 3.8 | · | ·
O=C(Nc1ccc(Cl)c(Cl)c1)Nc1ccc(N2CCCC2)c(S(=O)(=O)Nc2ccccc2Cl)c1 | -0.6 | 31.0* | -3.6 | 99.9* | 36.4 | 49.3*
O=C(NCc1csc2ccc(Cl)cc12)Nc1cccc2ccccc12 | -0.2 | 17.8 | 39.8 | 18.4 | · | ·
Cc1cc(C)n(CCc2nc(-c3cccs3)cs2)n1 | 0.0 | 3.6 | -27.2 | 1.4 | · | ·
COc1ccccc1C(=O)NNC(=S)NC(=O)c1sc2ccccc2c1Cl | 1.2 | 64.3* | -1.8 | 97.8* | 11.3 | -10.6
N=C1S/C(=C\c2cccc3ccccc23)C(=O)N1c1ccc(F)cc1 | -0.1 | 33.3* | · | 93.6* | 5.4 | 20.2*
S=C(NCCc1ccccc1)Nc1cnc2ccccc2c1 | 0.1 | -8.3 | -8.0 | 77.4* | · | 77.8*
O=C(Nc1ccc(F)cc1)Oc1ccccc1N1CCOCC1 | 0.0 | -5.7 | 2.1 | 7.3 | · | ·
COc1ccccc1NC(=O)c1c(Nc2ccccc2F)sc(C(=O)Nc2cccc(Cl)c2)c1N | 0.0 | 42.9* | · | 78.4* | 41.3 | 46.1*
Cc1ccc2nc(/C(C#N)=C\c3ccc(Oc4ccc([N+](=O)[O-])cn4)cc3)[nH]c2c1 | -0.2 | 35.6* | · | 65.3* | 12.4 | 19.5 | MPTP swell DR=>100;MPTP cs DR=10.3*
O=C(Nc1nc(-c2ccccn2)cs1)c1ccc(Br)s1 | 0.6 | 15.4 | -44.4 | 53.9* | · | -2.8
N#Cc1cccc(C#N)c1Oc1ccc(N)cc1 | -0.1 | -7.4 | 2.8 | 0.1 | · | ·
COc1ccc(CNC(=S)Nc2cccc(Cl)c2)cc1 | -0.1 | -11.5 | -1.0 | 74.7* | · | 100.0*
CN(C)c1ccc(S(=O)(=O)N2CCCCC2)cc1NC(=O)C1=NN(c2ccccc2)C(=O)CC1 | 0.6 | 2.8 | · | -0.9 | · | ·
O=C(NC(=S)Nc1nc(-c2ccccc2)cs1)c1cncc(Br)c1 | -0.2 | 32.7* | · | 74.1* | 11.3 | 74.5*
COc1ccc(-c2csc(/C(C#N)=C\c3ccc(O)c([N+](=O)[O-])c3)n2)cc1OC | -0.1 | 27.3* | 5.4 | 98.9* | 11.4 | 49.8*
Cc1ccc(S(=O)(=O)Nc2ccccc2C(=O)Nc2nc(-c3ccc(F)cc3)cs2)cc1 | 0.6 | 32.0* | · | 70.1* | 47.5* | 13.9
Cc1cc(C)nc(/N=C(\N)Nc2ccc(OCc3ccccc3)cc2)n1 | 6.4 | -2.9 | 11.2 | 34.1 | · | ·
Cc1ccc(-c2cc(-c3ccc(C)o3)nc(N)c2C#N)cc1 | 0.5 | 57.6* | 5.8 | -2.0 | 62.2* | ·
O=C(CN1c2ccccc2Sc2ccccc21)NNC(=S)Nc1ccc(Cl)cc1Cl | -0.1 | 36.8* | -13.3 | 82.9* | 51.0* | 76.6*
C=CCSC1=N/C(=C\c2cc(OCC)c(OC(C)=O)c([N+](=O)[O-])c2)C(=O)S1 | 0.0 | 32.5* | · | 98.4* | 8.6 | 63.2*
O=C(Nc1ccccc1F)C1CCN(C(=O)NCc2ccccc2)CC1 | 0.1 | -4.6 | · | -1.8 | · | ·
CCCc1cc(=O)oc2cc(C)cc(OC(C)C(=O)NCc3ccncc3)c12 (configuration not stated) | -0.5 | 7.1 | · | -2.1 | · | ·
SMILES | aDG glyco act | NadD block | H9c2 TAG inh | MPTP inh | NadD conf | Rh123 counter | others
CC(C)(c1ccccc1)c1ccc(OCCCNCCO)cc1 | 3.7 | -11.1 | -3.8 | 94.4* | · | -9.4 | MPTP swell DR=5.95*;MPTP cs DR=>80
Fc1ccccc1NC(=S)NCCc1ccccc1 | -0.1 | 4.3 | -18.5 | 0.7 | · | ·
CC1(C)Cc2c(cnn2-c2cccc(F)c2)C(NC(=O)Cn2cccn2)C1 (configuration not stated) | 0.2 | -1.6 | -9.1 | -1.2 | · | ·
COC(=O)C1C2CC3c4[nH]c5cc(OC)ccc5c4CCN3CC2CC(OC(=O)CC(C)=O)C1OC (configuration not stated) | 0.0 | 5.5 | -5.1 | -0.7 | · | ·
C#CC[N+]1(CC#Cc2ccc(C)cc2)CCCCC1 | 0.0 | 10.4 | -13.1 | 0.8 | · | ·
O=C(Nc1ccc(Cl)c(Cl)c1)Nc1nnc(-c2ccncc2)s1 | -0.4 | 60.9* | · | 101.7* | 9.2 | 87.1*
COc1cccc(/C=C2/Sc3ccc(C(=O)NCCN4CCCCCC4)cc3NC2=O)c1 | 4.4 | 41.9* | · | 95.4* | -2.5 | -7.4
O=C(NC(c1ccc(-c2ccccc2)cc1)c1cnccn1)C1CCN(CCN2C(=O)c3ccccc3C2=O)CC1 (configuration not stated) | -0.3 | 2.0 | -6.7 | 1.4 | · | ·
O=C(Nc1ccc(F)cc1)Nc1ccc(N2CCCC2)c(S(=O)(=O)Nc2ccccc2Cl)c1 | 1.2 | 29.7* | · | 99.6* | 27.6 | 61.3*
COc1ncccc1-c1cc2nc(NCCNC(C)=O)n(C)c(=O)c2s1 | -0.1 | 3.0 | 18.0 | 0.0 | · | ·
CCOC(=O)C1CCCN(S(=O)(=O)c2c(C(=O)N3CCCCC3)c(C)n(C)c2C)C1 (configuration not stated) | -0.2 | 0.5 | · | -1.5 | · | ·
Cc1cccc(NC(=O)CN2C(=O)N/C(=C/c3ccc(C)o3)C2=O)c1 | -0.3 | 2.0 | · | -0.4 | · | ·
Cc1ccc(-n2[nH]c(C)c(/C=N/Nc3ccc([N+](=O)[O-])cc3[N+](=O)[O-])c2=O)cc1C | 0.0 | 36.5* | · | 114.6* | 12.0 | 60.7*
COc1ccc(/C=N/NC(=O)c2cc(-c3ccccc3OC)nc3ccccc23)cc1COC(C)=O | 0.1 | 9.3 | 0.6 | 1.3 | · | ·
O=C(N/N=C/c1cc(Br)cc(Br)c1O)c1cccc(S(=O)(=O)N2CCOCC2)c1 | -0.3 | 34.8* | 42.6 | 69.0* | · | -4.8
O=C(CSc1nc(-c2ccccc2)nn1C(=O)c1ccccc1)Nc1cccc([N+](=O)[O-])c1 | 0.8 | 14.6 | 16.9 | 50.5* | · | 47.2*
O=c1cc(Cn2ccnc2)c2cc(O)ccc2o1 | 0.1 | 0.6 | · | 1.6 | · | ·
CCN(CC)CCSc1nnc2c3cc(C)ccc3n(Cc3ccccc3)c2n1 | 0.0 | 7.5 | 16.6 | 2.9 | · | ·
O=C(NC(=S)Nc1cc(-c2nc3ccccc3[nH]2)ccc1Cl)c1ccc2c(c1)OCO2 | -0.2 | 30.0* | · | 57.3* | 47.2* | 38.6*
O=C(N/N=C/c1cccc([N+](=O)[O-])c1)c1cc2c(ccc3ccccc32)o1 | -0.1 | 5.9 | · | 2.7 | · | ·
